Screens deposited in PubChem by Broad Institute.
EWS-Fli block: blocks EWS/Fli oncoprotein-driven transcription | A673 NR0B1-luciferase reporter, viability-normalised | inhibition, % at 12.6 µM | 350,000 compounds, 0.67% hits | AID 651661;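 active = mean inhibition of at least 50% after viability correction, with every replicate also passing that limit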;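 also: firefly luciferase signal divided by Alamar Blue viability fluorescence both relative to DMSO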
F508del corr: CFTR F508del correction in bronchial cells | 350,000 compounds, 0.36% hits | CFBE cells, YFP halide quenching; stimulated with forskolin plus potentiator P3; % fluorescence drop versus neutral controls | activity (quench increase), % at 7.58 µM;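 active = mean added fluorescence quench of at least 8% versus neutral control, with both replicates also reaching 8%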;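 also: cells transiently co-express mutant CFTR-F508del with the halide-sensitive YFP; corrector assay measuring rescue of mutant channel to the surface after 24 h compound exposure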
LGR2 inh: Drosophila LGR2 receptor signaling inhibition; inhibition, % at 9.99 µM; 380,000 compounds, 0.35% hits; AID 720647; HEK293 LGR2, CRE-luciferase, bursicon-stimulated, 4 h;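 active = drop in luminescence signal, shown as inhibition above about 50% in the replicate tests, limit read from the data, passing the limit was not always enough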;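 also: agonist challenge used bursicon conditioned medium at about half maximal strength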
PAX8 reporter: inhibitors of PAX8 transcriptional activity in RMG-I cells; RMG-I TPO-luciferase reporter, SteadyGlo, 24 h; inhibition, % at 12.6 µM; 360,000 compounds, 1.2% hits;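 active = mean replicate inhibition at least 60% with every replicate also reaching 60%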;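 also: luciferase light reporting Pax8 driven TPO promoter activity; plate controls were median of neutral control wells for no effect and mitoxantrone controls for full effect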
Starred values were filed as active, the others as inactive. Only some compounds are listed: those with a hit (about 1.8% of all), similar ones and a draw of the others.

How did C[C@@H]1CCCCO[C@H](CN(C)Cc2ccc(C(F)(F)F)cc2)[C@@H](C)CN([C@H](C)CO)C(=O)c2cc(NC(=O)c3ccccc3)ccc2O1 do in these assays?
EWS-Fli block: 0; F508del corr: 2; LGR2 inh: 0; PAX8 reporter: 23

Results for C[C@@H]1CCCCO[C@@H](CN(C)Cc2ccc(Cl)c(Cl)c2)[C@@H](C)CN([C@@H](C)CO)C(=O)c2cc(NC(=O)Nc3ccc(C(F)(F)F)cc3)ccc2O1 ?
EWS-Fli block: -10; F508del corr: 0; LGR2 inh: -26; PAX8 reporter: 73*

What do the screens show for `COc1ccc2nc(NC(=O)c3ccccc3F)sc2c1`?
EWS-Fli block: 5; F508del corr: 3; LGR2 inh: 63*; PAX8 reporter: -18

Results for CCn1c(Sc2ccc([N+](=O)[O-])cn2)nnc1-c1ccco1 ?
EWS-Fli block: 13; F508del corr: -8; LGR2 inh: 44; PAX8 reporter: 71*

What do the screens show for `COc1ccc(NC(=O)C(=O)NCCC2CCCCN2S(=O)(=O)c2cccs2)cc1` (configuration not stated)?
EWS-Fli block: 58*; F508del corr: 4; LGR2 inh: 1; PAX8 reporter: 35

What do the screens show for `COCCNC(=O)C1Cc2c(-c3ccc(NC(C)=O)cc3)ccnc2O1` (configuration not stated)?
EWS-Fli block: -1; F508del corr: 5; LGR2 inh: -7

How did O=c1cc(C(Cl)(Cl)Cl)oc2c1ccc1ccccc12 do in these assays?
PAX8 reporter: 98*

How did COc1ccc(-c2nc3ccccc3s2)cc1O do in these assays?
PAX8 reporter: 74*

Results for NC(=S)NN=Cc1nccc2c(N)cccc12 ?
EWS-Fli block: -5; F508del corr: 13*; LGR2 inh: 22; PAX8 reporter: -10

What do the screens show for `Cc1csc(NC(=O)c2cnc3ccccc3n2)n1`?
EWS-Fli block: 58*; F508del corr: 0; LGR2 inh: 58*; PAX8 reporter: -24

Results for C[C@H](CO)N1C[C@H](C)[C@@H](CN(C)CC2CCCCC2)OCCCC[C@H](C)Oc2ccc(NC(=O)Nc3ccc(F)cc3)cc2C1=O ?
EWS-Fli block: -1; F508del corr: -1; LGR2 inh: -22; PAX8 reporter: 21

Results for Cc1ccc2nc(N/N=C/c3ccco3)cc(C)c2c1 ?
EWS-Fli block: -48; F508del corr: 3; LGR2 inh: -80; PAX8 reporter: -123

What do the screens show for `COc1ccccc1N=Nc1ccc(O)c2ncccc12`?
EWS-Fli block: -86; F508del corr: 1; LGR2 inh: -21; PAX8 reporter: 20

What do the screens show for `C/C=C(/C)C(=O)O[C@@H]1c2c(ccc3ccc(=O)oc23)O[C@@H]1C(C)(C)OC(=O)/C(C)=C\C`?
EWS-Fli block: 9; F508del corr: -4; LGR2 inh: 58*; PAX8 reporter: 51

Results for O=C(NC1CCCCC1)c1cc(C2CC2)nn1-c1ccccc1 ?
EWS-Fli block: 15; F508del corr: 22*; LGR2 inh: -2; PAX8 reporter: -5

Results for O=C(COc1cccc(NC(=O)c2ccccc2)c1)c1ccc(F)cc1 ?
EWS-Fli block: -10; F508del corr: -1; LGR2 inh: -10; PAX8 reporter: 69*

How did COc1ccc(C(=O)Nc2cccc(-c3ccc4nncn4n3)c2)cc1 do in these assays?
EWS-Fli block: -2; F508del corr: -1; LGR2 inh: -8; PAX8 reporter: 5

Results for Cc1ccc(NC(=O)NC(=O)COc2ccc(Cl)cc2Cl)c(C)c1 ?
EWS-Fli block: -1; F508del corr: 0; LGR2 inh: -12; PAX8 reporter: 117*

Results for C[C@H](CO)N1C[C@H](C)[C@H](CN(C)Cc2ccccc2)OCCCC[C@H](C)Oc2ccc(NC(=O)Nc3ccc(C(F)(F)F)cc3)cc2C1=O ?
EWS-Fli block: -3; F508del corr: 2; LGR2 inh: 3; PAX8 reporter: 115*

Results for Cc1csc(SCC(=O)NCc2ccccc2)n1 ?
EWS-Fli block: 4; F508del corr: 0; LGR2 inh: 5; PAX8 reporter: 14

Results for CCOC(=O)c1c(SCCN2CCCCC2)n(-c2ccccc2)c(=S)n(-c2ccccc2)c1=O ?
EWS-Fli block: 79*; F508del corr: -2; LGR2 inh: 8; PAX8 reporter: -14

What do the screens show for `COc1ccc(CN(C)C[C@@H]2OCCCC[C@@H](C)Oc3ccc(NC(=O)Nc4cccc5ccccc45)cc3C(=O)N([C@H](C)CO)C[C@H]2C)cc1`?
EWS-Fli block: 67*; F508del corr: -3; PAX8 reporter: 42

Results for O=C(Cc1ccc(N2CCNC2=O)cc1)N1CCCC(Nc2cccc(F)c2)C1 (configuration not stated) ?
EWS-Fli block: 55*; F508del corr: 1; LGR2 inh: -8; PAX8 reporter: 16

How did COc1ccccc1CNC(=O)N1CCN(c2ccccc2)CC1 do in these assays?
EWS-Fli block: -16; F508del corr: 6; LGR2 inh: -2; PAX8 reporter: 15

How did COc1cccc(S(=O)(=O)N(C)C[C@@H]2Oc3cc(C4=CCCC4)ccc3S(=O)(=O)N([C@@H](C)CO)C[C@H]2C)c1 do in these assays?
EWS-Fli block: 22; F508del corr: 9.3*; LGR2 inh: 16; PAX8 reporter: 20

How did CCOC(=O)N1CCN(Cc2nc(N)nc(Nc3ccc(Cl)cc3)n2)CC1 do in these assays?
EWS-Fli block: -14; F508del corr: 5; LGR2 inh: -7; PAX8 reporter: -24

How did COc1ccc(CN(C)C[C@@H]2OCCCC[C@@H](C)Oc3ccc(NC(=O)Nc4cccc5ccccc45)cc3C(=O)N([C@@H](C)CO)C[C@H]2C)cc1 do in these assays?
EWS-Fli block: 64*; F508del corr: -1; LGR2 inh: 13; PAX8 reporter: 10

What do the screens show for `COc1ccc(-c2ccc3c(c2)[C@H]2[C@H](CCN2C(=O)C2CCCCC2)[C@H](CO)N3C)cc1`?
EWS-Fli block: 2; F508del corr: 3; LGR2 inh: 21; PAX8 reporter: 23

What do the screens show for `CC(=O)c1ccc(S(=O)(=O)N2CCN(c3nn(C)c(=O)n(C)c3=O)CC2)cc1`?
EWS-Fli block: -1; F508del corr: 0; LGR2 inh: -3; PAX8 reporter: 2

What do the screens show for `CC(=O)Nc1ccc(NC(=O)/C=C/c2ccccc2)cc1`?
EWS-Fli block: -16; F508del corr: 1; LGR2 inh: -43; PAX8 reporter: 12

What do the screens show for `COc1ccc(Nc2nc(-c3sc(C)nc3C)cs2)cc1`?
EWS-Fli block: -34; F508del corr: 9.1*; LGR2 inh: -26; PAX8 reporter: 1

What do the screens show for `Cc1cccc(CS(=O)(=O)c2ncc(Cl)c(C(=O)Nc3c(C)cccc3C)n2)c1`?
F508del corr: 4; LGR2 inh: 17; PAX8 reporter: -13
